Where “and” joins values, the source holds several entries; their conditions need not be identical. Equal values may be shown once. Inconclusive results are not listed. Calls of active or inactive are those of the source. Rule for the calls, unless noted: active = hit-call score of the fitted dose curve at least 0.9, where 1 is the maximum; inconclusive = response in the unintended direction; inactive = score below 0.9.

The target of experiment [1] is rat Opioid Receptor, Non-selective Binding, Oprm1 (gene 25601) (UniProt P33535). In words: NVS_GPCR_rOpiate_NonSelective: NovaScreen (NVS) G Protein-Coupled Receptor Assay for rat Opioid Receptor, Non-selective Binding (AID 2283318). In short, it runs like this: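 Rat forebrain membranes, cell-free radioligand binding with filter-based scintillation counting, read 1.5 h after dosing. Primary screen in duplicate at 25 uM; actives retested in concentration series. Loss of signal versus DMSO baseline scored.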
rat Opioid Receptor, Non-selective Binding, Oprm1 (gene 25601), sequence (P33535 whole entry, looked up): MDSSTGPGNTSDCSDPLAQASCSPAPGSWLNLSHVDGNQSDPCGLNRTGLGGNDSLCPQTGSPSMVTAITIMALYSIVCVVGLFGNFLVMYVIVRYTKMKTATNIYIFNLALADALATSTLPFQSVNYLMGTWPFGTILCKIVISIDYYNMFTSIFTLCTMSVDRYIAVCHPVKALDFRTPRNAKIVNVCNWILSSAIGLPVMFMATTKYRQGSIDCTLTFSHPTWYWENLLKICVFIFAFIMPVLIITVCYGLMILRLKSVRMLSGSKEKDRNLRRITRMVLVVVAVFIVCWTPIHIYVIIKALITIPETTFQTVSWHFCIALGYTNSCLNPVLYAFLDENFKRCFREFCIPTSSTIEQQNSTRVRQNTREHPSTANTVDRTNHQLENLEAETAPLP

Experiment [2] can be described thus: NVS_IC_rCaDHPRCh_L: NovaScreen (NVS) Ion Channel Assay for rat Calcium Channel, Type L, Dihydropyridine Site (CaDHPRCh_L) (AID 2283320). In short, it runs like this: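 Radioligand binding to dihydropyridine site on rat cortical membranes, filter-based scintillation counting, 1 h after dosing. Screened in duplicate at 25 uM; actives rerun in concentration-response up to 50 uM. Loss of signal versus DMSO baseline.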

Experiment [3] has as its target human Peripheral-type Benzodiazepine Receptor (PBR), TSPO (gene 706) (UniProt P30536). In words: NVS_MP_hPBR: NovaScreen (NVS) Membrane Protein Assay for human Peripheral-type Benzodiazepine Receptor (PBR) (AID 2283331).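 Note: hits reduce radioligand binding relative to DMSO baseline.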 In short, it runs like this:
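Scintillation counts of filter-bound radioligand served as read-out after 1 h chemical dosing of human colonic membrane preparations. Activity was scored as signal loss against DMSO; initial duplicates at 25 uM, confirmatory concentration series afterward.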

Experiment [4] concerns the target rat Peripheral-type Benzodiazepine Receptor (PBR), Tspo (gene 24230) (UniProt P16257). In words: NVS_MP_rPBR: NovaScreen (NVS) Membrane Protein Assay for rat Peripheral-type Benzodiazepine Receptor (PBR) (AID 2283335). In short, it runs like this: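 Rat kidney membranes; radioligand binding with displacement, filter-based scintillation counting, 1 h incubation. Primary screen in duplicate at 25 uM, actives followed in concentration series; loss of binding vs DMSO.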

In experiment [5] the target is rat Glutamate, AMPA Site (AMPA), Gria1 (gene 50592) (UniProt P19490). In words: NVS_LGIC_rAMPA: NovaScreen (NVS) Ligand-Gated Ion Channel Assay for rat Glutamate, AMPA Site (AMPA) (AID 2283324). The method in brief:
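Rat forebrain membranes; radioligand binding read 1 h after dosing by filtration and scintillation counting. Duplicate single-point screen at 25 uM, then concentration-response to 50 uM for threshold hits (e.g. 30% inhibition); loss of signal vs DMSO.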

Experiment [6] concerns the target rat Thyrotropin Releasing Hormone Receptor (TRH), Trhr (gene 25570) (UniProt Q01717). In words: NVS_GPCR_rTRH: NovaScreen (NVS) G Protein-Coupled Receptor Assay for rat Thyrotropin Releasing Hormone Receptor (TRH) (AID 2283329).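 Note: hit means lower bound tracer signal versus DMSO baseline.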 In short, it runs like this: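 Rat forebrain membranes; radioligand displacement at TRH receptor by filter-based scintillation counting, read 4 h after dosing. Duplicate single-point screen at 25 uM, actives rerun in concentration series; loss of signal relative to DMSO.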

The target of experiment [7] is Sodium channel protein type 1 subunit alpha (Rattus norvegicus) (UniProt P04774). In words: NVS_IC_rNaCh_site2: NovaScreen (NVS) Ion Channel Assay for rat Sodium Channel, Site 2 (NaCh) (AID 2283322).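 Note: hit means loss of radioligand binding signal relative to DMSO so AC50 marks displacement.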 The method in brief:
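Membranes: rat forebrain. Format: competitive radioligand displacement, filter separation, scintillation readout, 1 h exposure. Primary screen in duplicate at 25 uM; actives retested in concentration series.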

For experiment [8], the target named is bovine Gamma-Aminobutyric Acid Type A Receptor BDZ, alpha 5 site (GABARa5), GABRA5 (gene 523515) (UniProt Q08E50). In words: NVS_LGIC_bGABARa5: NovaScreen (NVS) Ligand-Gated Ion Channel Assay for bovine Gamma-Aminobutyric Acid Type A Receptor BDZ, alpha 5 site (GABARa5) (AID 2283323). In short, it runs like this: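 Radioligand competitive displacement binding on bovine hippocampal membranes, read 1 hr after dosing by filter-based scintillation counting. Primary screen at 25 uM in duplicate; actives (e.g. ≥30% inhibition) then run in concentration-response up to 50 uM.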
bovine Gamma-Aminobutyric Acid Type A Receptor BDZ, alpha 5 site (GABARa5), GABRA5 (gene 523515), sequence (Q08E50 whole entry, looked up): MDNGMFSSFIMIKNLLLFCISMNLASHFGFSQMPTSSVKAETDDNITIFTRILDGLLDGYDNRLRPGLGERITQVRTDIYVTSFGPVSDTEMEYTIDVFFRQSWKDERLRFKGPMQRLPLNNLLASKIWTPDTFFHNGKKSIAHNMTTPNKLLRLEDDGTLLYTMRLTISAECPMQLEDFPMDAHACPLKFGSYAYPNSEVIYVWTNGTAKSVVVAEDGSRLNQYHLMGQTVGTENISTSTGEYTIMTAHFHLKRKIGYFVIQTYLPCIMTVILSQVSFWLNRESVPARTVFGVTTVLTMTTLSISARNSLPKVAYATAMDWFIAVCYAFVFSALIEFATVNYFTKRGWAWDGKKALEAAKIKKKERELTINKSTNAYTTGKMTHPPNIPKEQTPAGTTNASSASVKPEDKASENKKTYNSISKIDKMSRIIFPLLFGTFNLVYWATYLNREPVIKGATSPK

The target in experiment [9] is bovine Gamma-Aminobutyric Acid Type A Receptor BDZ, alpha 1 site (GABARa1), GABRA1 (gene 780973) (UniProt P08219). In words: NVS_LGIC_bGABARa1: NovaScreen (NVS) Ligand-Gated Ion Channel Assay for bovine Gamma-Aminobutyric Acid Type A Receptor BDZ, alpha 1 site (GABARa1) (AID 2283321). The method in brief:
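Radioligand competition binding on bovine cortical membranes, 0.75 h, filter-based scintillation counting. Primary single concentration 25 uM in duplicate; actives rerun in concentration-response to 50 uM max. Loss of signal fitted versus DMSO.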

For the next experiment, the system named is NCBI gene 24521. In words: NVS_IC_rKATPCh: NovaScreen (NVS) Ion Channel Assay for rat Potassium Channel, ATP-Sensitive (KATPCh) (AID 2283319). In short, it runs like this: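 Rat cortical membranes; radioligand binding at ATP-sensitive K channel site, filter-based scintillation counting 2 h after dosing. Single-point duplicate screen at 25 uM, hits rerun in concentration-response up to 50 uM; loss of signal versus DMSO.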

In experiment [10] the target is bovine Gamma-Aminobutyric Acid Type A Receptor Agonist (GABAR Agonist), GABRA1 (gene 780973) (UniProt P08219). In words: NVS_LGIC_bGABAR_Agonist: NovaScreen (NVS) Ligand-Gated Ion Channel Assay for bovine Gamma-Aminobutyric Acid Type A Receptor Agonist (GABAR Agonist) (AID 2283338). The method in brief: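 Radioligand binding to bovine cerebellar membranes in agonist format, read by filter-based scintillation counting after 1 h. Primary screen in duplicate at 25 uM, with actives followed in concentration series. Gain of signal versus DMSO.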
bovine Gamma-Aminobutyric Acid Type A Receptor Agonist (GABAR Agonist), GABRA1 (gene 780973), sequence (P08219 whole entry, looked up): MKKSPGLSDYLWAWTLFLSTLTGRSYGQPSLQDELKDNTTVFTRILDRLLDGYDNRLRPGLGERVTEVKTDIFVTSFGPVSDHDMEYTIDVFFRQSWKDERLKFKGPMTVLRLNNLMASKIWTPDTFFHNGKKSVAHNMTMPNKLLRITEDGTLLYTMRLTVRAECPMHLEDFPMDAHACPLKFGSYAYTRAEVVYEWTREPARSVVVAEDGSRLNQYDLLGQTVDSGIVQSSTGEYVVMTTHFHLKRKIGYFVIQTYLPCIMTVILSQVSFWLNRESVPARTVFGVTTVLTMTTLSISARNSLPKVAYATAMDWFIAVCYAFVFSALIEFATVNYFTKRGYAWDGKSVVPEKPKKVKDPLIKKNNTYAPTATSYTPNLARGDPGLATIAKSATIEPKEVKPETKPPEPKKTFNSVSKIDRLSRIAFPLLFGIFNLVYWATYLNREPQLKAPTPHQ

In experiment [11] the target is rat Glutamate, NMDA Agonist Site (GluNMDA), Grin1 (gene 24408) (UniProt P35439). In words: NVS_LGIC_rGluNMDA_Agonist: NovaScreen (NVS) Ligand-Gated Ion Channel Assay for rat Glutamate, NMDA Agonist Site (GluNMDA) (AID 2283327). The method in brief:
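Rat forebrain membranes, radioligand binding in the agonist-site protocol; 1 h after dosing; filter-based scintillation counting. Single-concentration duplicate screen at 25 uM, then concentration-response up to 50 uM for actives; gain-of-signal vs DMSO.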

For experiment [12], the target named is Glutamate receptor ionotropic, kainate 1 (Rattus norvegicus) (UniProt P22756). In words: NVS_IC_rKAR: NovaScreen (NVS) Ion Channel Assay for rat Kainic Acid Receptors (KAR) (AID 2283334; active = hit-call score of the fitted dose curve at least 0.9, where 1 is the maximum; inactive = score below 0.9). The method in brief: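 Radioligand displacement binding using rat forebrain membranes, 1 h incubation, filter-based scintillation counting. Screened in duplicate at 25 uM, with actives retested in concentration-response up to 50 uM; fitted against DMSO.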
Glutamate receptor ionotropic, kainate 1 (Rattus norvegicus), sequence (P22756 whole entry, looked up): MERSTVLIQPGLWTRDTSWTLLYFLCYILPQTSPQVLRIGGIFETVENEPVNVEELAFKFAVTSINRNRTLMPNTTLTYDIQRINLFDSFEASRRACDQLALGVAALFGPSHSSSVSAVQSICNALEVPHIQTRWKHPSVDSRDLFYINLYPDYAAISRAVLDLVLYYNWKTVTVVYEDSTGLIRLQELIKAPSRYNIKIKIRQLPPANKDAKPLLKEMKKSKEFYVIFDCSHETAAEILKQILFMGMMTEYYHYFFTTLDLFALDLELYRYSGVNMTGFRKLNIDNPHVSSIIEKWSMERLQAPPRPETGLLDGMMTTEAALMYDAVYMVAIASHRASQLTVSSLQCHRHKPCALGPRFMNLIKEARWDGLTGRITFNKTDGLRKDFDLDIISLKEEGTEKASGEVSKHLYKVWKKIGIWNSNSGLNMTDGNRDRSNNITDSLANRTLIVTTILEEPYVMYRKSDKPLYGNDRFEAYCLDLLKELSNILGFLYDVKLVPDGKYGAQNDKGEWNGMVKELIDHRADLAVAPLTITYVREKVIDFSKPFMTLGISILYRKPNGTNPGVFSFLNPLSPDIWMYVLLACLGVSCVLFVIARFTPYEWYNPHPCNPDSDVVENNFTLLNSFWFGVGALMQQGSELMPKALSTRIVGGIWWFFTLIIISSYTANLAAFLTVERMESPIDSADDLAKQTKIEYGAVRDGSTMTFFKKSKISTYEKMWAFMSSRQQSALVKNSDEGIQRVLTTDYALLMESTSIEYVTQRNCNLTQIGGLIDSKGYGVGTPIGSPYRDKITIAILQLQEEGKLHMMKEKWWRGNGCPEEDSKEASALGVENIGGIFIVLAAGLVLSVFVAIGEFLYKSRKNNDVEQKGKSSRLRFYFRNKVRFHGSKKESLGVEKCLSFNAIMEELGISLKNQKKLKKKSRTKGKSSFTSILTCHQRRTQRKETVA

For experiment [13], the target named is Small conductance calcium-activated potassium channel protein 1 (Rattus norvegicus) (UniProt P70606). In words: NVS_IC_rKCaCh: NovaScreen (NVS) Ion Channel Assay for rat Potassium Channel, Ca2+ Act., VI (KCaCh) (AID 2283336). In short, it runs like this:
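Radioligand binding to rat forebrain membranes, cell-free, read 1 hour after dosing by filter-based scintillation counting. Compounds first run in duplicate at 25 uM, actives then in concentration series; loss of signal vs DMSO indicates displacement.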

Experiment [14] concerns the target rat Gamma-Aminobutyric Acid Type A Receptor, Non-Selective (GABAR-NonSelective), Gabra1 (gene 29705) (UniProt P62813). In words: NVS_LGIC_rGABAR_NonSelective: NovaScreen (NVS) Ligand-Gated Ion Channel Assay for rat Gamma-Aminobutyric Acid Type A Receptor, Non-Selective (GABAR-NonSelective) (AID 2283326). In short, it runs like this: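 Radioligand displacement on rat whole-brain extract, 1 h, filter scintillation readout; signal loss fitted versus DMSO. Primary screen in duplicate at 25 uM; hits (e.g. ≥30% inhibition) retested in concentration-response up to 50 uM.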

human Peripheral-type Benzodiazepine Receptor (PBR), TSPO (gene 706), sequence (P30536 whole entry, looked up): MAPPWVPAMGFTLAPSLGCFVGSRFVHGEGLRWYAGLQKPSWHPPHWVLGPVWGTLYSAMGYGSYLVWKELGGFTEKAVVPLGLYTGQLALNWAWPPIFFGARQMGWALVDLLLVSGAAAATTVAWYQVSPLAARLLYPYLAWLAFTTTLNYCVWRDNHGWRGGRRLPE
rat Thyrotropin Releasing Hormone Receptor (TRH), Trhr (gene 25570), sequence (Q01717 whole entry, looked up): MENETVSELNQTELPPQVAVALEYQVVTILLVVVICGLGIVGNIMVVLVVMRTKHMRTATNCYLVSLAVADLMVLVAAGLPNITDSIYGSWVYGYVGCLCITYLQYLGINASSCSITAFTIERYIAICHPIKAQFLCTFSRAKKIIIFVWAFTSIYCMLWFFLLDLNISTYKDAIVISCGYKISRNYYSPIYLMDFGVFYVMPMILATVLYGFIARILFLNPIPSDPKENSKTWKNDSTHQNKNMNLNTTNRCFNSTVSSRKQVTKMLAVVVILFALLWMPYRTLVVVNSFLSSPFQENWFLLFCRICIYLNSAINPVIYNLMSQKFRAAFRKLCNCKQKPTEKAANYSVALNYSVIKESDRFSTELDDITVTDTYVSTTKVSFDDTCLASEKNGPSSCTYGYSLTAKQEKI
rat Peripheral-type Benzodiazepine Receptor (PBR), Tspo (gene 24230), sequence (P16257 whole entry, looked up): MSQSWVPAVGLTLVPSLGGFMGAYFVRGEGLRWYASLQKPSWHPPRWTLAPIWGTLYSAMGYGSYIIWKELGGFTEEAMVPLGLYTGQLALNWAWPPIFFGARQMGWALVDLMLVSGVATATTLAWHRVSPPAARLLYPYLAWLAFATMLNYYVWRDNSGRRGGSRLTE
rat Glutamate, AMPA Site (AMPA), Gria1 (gene 50592), sequence (P19490 whole entry, looked up): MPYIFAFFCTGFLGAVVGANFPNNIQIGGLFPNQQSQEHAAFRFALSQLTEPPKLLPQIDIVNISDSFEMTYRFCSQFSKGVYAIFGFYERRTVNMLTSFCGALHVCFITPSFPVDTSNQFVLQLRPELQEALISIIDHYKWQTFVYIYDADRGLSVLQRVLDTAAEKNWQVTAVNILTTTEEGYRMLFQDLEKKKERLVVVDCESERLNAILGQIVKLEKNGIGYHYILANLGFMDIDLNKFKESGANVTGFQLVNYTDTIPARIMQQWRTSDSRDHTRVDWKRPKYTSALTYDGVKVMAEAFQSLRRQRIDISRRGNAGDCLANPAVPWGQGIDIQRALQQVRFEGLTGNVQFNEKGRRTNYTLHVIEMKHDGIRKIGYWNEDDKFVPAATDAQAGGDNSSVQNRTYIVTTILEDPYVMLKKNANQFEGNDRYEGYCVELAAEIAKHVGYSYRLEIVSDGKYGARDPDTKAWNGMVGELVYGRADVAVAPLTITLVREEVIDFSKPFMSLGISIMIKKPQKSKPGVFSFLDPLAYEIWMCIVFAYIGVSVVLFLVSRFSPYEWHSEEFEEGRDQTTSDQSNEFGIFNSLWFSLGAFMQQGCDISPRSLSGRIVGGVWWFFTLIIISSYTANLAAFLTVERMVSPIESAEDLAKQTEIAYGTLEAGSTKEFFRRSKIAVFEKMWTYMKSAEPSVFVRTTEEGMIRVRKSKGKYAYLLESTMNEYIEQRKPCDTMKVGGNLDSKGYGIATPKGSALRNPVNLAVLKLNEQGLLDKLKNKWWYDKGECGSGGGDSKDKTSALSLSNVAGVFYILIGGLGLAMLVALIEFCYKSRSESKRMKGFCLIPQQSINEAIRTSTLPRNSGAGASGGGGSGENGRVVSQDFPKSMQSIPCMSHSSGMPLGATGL
bovine Gamma-Aminobutyric Acid Type A Receptor BDZ, alpha 1 site (GABARa1), GABRA1 (gene 780973), sequence (P08219 whole entry, looked up): as the sequence (P08219 whole entry, looked up) above
rat Gamma-Aminobutyric Acid Type A Receptor, Non-Selective (GABAR-NonSelective), Gabra1 (gene 29705), sequence (P62813 whole entry, looked up): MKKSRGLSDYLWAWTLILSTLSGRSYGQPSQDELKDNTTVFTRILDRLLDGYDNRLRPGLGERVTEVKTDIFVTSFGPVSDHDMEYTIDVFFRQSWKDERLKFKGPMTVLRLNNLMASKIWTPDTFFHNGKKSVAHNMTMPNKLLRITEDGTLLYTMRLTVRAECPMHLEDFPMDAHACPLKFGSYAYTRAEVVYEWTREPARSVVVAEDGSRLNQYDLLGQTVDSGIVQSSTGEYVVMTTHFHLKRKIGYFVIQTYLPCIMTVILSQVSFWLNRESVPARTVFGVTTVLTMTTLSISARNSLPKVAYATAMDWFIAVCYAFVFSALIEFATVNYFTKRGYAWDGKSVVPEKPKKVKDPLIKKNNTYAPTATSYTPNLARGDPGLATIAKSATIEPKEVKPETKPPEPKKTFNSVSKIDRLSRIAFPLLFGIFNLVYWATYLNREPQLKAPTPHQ

In the case of `C#CCOS(=O)OC1CCCCC1Oc1ccc(C(C)(C)C)cc1` (centres undefined), the molecule was called inactive in experiment [1]. For the same molecule, the AC50 (commonly the midpoint of the concentration-response curve, whichever way the signal moves) was 37.4 µM (active) in [2], 18.2 µM (active) in experiment [3] and 14.5 µM (active) in experiment [4].
As to `CNC(=S)S`, the molecule was classed as inactive in [5], in [6], in [3] and in experiment [4].
For `Oc1ccccc1-c1ccccc1`, the outcome in [7], in experiment [6], in experiment [3] and in [4] was inactive.
In the case of `COc1ccc(C(c2ccc(OC)cc2)C(Cl)(Cl)Cl)cc1`, the molecule was classed as inactive in [1], in [2], in experiment [8], in [5], in experiment [3] and in [4].
Take `COc1nc(C)nc(NC(=O)NS(=O)(=O)c2ccccc2Cl)n1`: the call in experiment [9] was inactive.
For `CCCCNC(=O)OCC#CI`, the AC50 in the experiment on NCBI gene 24521 was 9.23 µM (active) and 12.3 µM (active); in [3], 38.2 µM (active) and 41.3 µM (active); in experiment [4], 12.8 µM (active) and 10.7 µM (active). Besides, in experiment [10], the molecule was classed as inactive.
`CS/C(C)=N/OC(=O)N(C)SN(C)C(=O)O/N=C(\C)SC`: the molecule was classed as inactive in [1].
In the case of `COC(=O)N(OC)c1ccccc1COc1ccn(-c2ccc(Cl)cc2)n1`, the results for the concentration at half-maximal activity (AC50) in experiment [3] and in experiment [4] were 0.105 µM (active) and 0.26 µM (active), respectively.
As for `COc1nc(C)nc(NC(=O)NS(=O)(=O)c2ccccc2CCC(F)(F)F)n1`, the result in experiment [11] was inactive.
With `CC(C)Oc1cc(-n2nc(C(C)(C)C)oc2=O)c(Cl)cc1Cl`, the molecule was called inactive in experiment [6].
For `COc1cnc(OC)n2nc(NS(=O)(=O)c3c(OCC(F)F)cccc3C(F)(F)F)nc12`, the call in experiment [12] was inactive.
With `CON(C)C(=O)Nc1ccc(Cl)c(Cl)c1`, the AC50 was 11.9 µM (active) [middle of 4 runs] in experiment [3] and 4.62 µM (active) [middle of 4 runs] in experiment [4]. Besides, in experiment [13], the result was inactive.
`Cc1ccc(-c2c(Cl)nc(C#N)n2S(=O)(=O)N(C)C)cc1`: the call in experiment [3] and in [4] was inactive.
As for `N#Cc1nn(-c2c(Cl)cc(C(F)(F)F)cc2Cl)c(N)c1S(=O)C(F)(F)F` (centres undefined), the call in [6] was inactive.
Regarding `COP(=S)(OC)Oc1nc(Cl)c(Cl)cc1Cl`, the half-maximal activity concentration (AC50) in [3] is 17.9 µM (active); in experiment [4] it was 7 µM (active).
As to `COP(N)(=O)SC` (centres undefined), the outcome in experiment [3] was inactive.
As to `CC1=C(C(=O)Nc2ccccc2)SCCO1`, the AC50 in experiment [3] is 20.5 µM (active); in experiment [4] it was 12.3 µM (active).
`CN(C)C(=S)SSC(=S)N(C)C`: the call in experiment [14] was inactive. In [4], the AC50 was 11 µM (active).
`CC1COC(Cn2cncn2)(c2ccc(Oc3ccc(Cl)cc3)cc2Cl)O1` (centres undefined): the call in [3] and in experiment [4] was inactive.
For the molecule `O=C(O)COc1nc(Cl)c(Cl)cc1Cl`, the outcome in experiment [3] was inactive. Besides, the half-maximal activity concentration (AC50) in [4] was 14.6 µM (active).
Turning to `CCON=C(CC)C1=C(O)CC(c2c(C)cc(C)cc2C)CC1=O` (centres undefined), the molecule was classed as inactive in experiment [3].
`CCNc1nc(Cl)nc(NC(C)C)n1`: the molecule was classed as inactive in [10].
For the molecule `CCOc1cc(Oc2ccc(C(F)(F)F)cc2Cl)ccc1[N+](=O)[O-]`, the molecule was classed as inactive in [6].

The values are drawn from PubChem BioAssay (EPA / NIEHS).
